Source: the supplement of paper PMC6555819

Each sequence was assayed on VDR:RXRa (NR concentration 270 nM, RXRa partner concentration 90 nM) (assay: PBM binding z-score (relative to random genomic background probes); higher = stronger binding; sequences stand for … in GC…GCGATTGACAGCGTAGAATGAAGG).
Method: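 Protein-binding microarray (Agilent 4x180K custom design, double-stranded 60-nt probes: 5' GC cap, 34-nt variable region, 24-nt constant primer region; full probe sequence given). Purified or IVT nuclear receptor:RXRα heterodimers (3:1 NR:RXRα, mostly 270:90 nM) or homodimers were incubated for 1 h in PBS with 2% milk and no ligand, then detected with Alexa488 antibodies. Fluorescence from o1-orientation probes (~5 replicates averaged) was converted to z-scores against 500 random hg19 background probes. Variable regions are seed direct-repeat (DR0–DR5) sites, all their single-nucleotide variants and half-site ablations.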

| Sequence | PBM binding z-score |
| --- | --- |
| CGTCAAAGTTCAAGTAAGGTAACGTAAAGCACGC | 4.46 |
| CAAACTAGGTCACAGCGGTCAAAGTCCGTGCGTA | 5.9 |
| ACAGACAGGTGATTAAGGTAACTCAGGCTATCAT | 0.713 |
| ATGGAAAGGTCGAGGTGAGTATAGAGAAAGGGAA | 2.81 |
| TGAATGAGTTTATAAGATCAGGGAACGTTGCAAA | 1.26 |
| CAAACTAGGACAAGGTCAAAGTCGGTTTGTGCCA | 4.36 |
| AGAATGAGGTAACCAAAGATCAGGGAAACGCTTG | -0.129 |
| AATTACGGGTCAACGAGGTTATAGCACGCGTATA | 7.73 |
| TAGCCTAGGTCATTCAGGGACCAGTATAGAAAGC | 2.57 |
| TCTTGTAGATCAAAGGTTAAGAGAGCCGAAGCCT | 1.29 |
| CGTCAAAGTTCAACTAAGGTAACGGAAAGCACGC | 4.7 |
| CGTCCAAGGTCAGAGAGGTAAGTGAATGCCGAGT | 4.27 |
| CCTACTGGGCCACGAAAGGTCATCGATTCAGTGA | 4.24 |
| TCGAGTAGGTTAGGGGCATTCCGAATGGCGTCGA | 0.256 |
| CCTACTGGGCCAAAGGTCATTGAATCCAATGCTC | 4.86 |
| ATCGAAAGGTCGACGGGGTGAGTATACACCGTTT | 5.62 |
| TGTTGTAGATCAGCAGGTTAAGAAAGCTGGCCAA | -0.372 |
| ATCAAAAGGTCGACGAGGTGAGTATACACCGTTT | 5.4 |
| CAAACTAGGTCAAAGGTGAAAGTCGAGCCAACCA | 4.04 |
| ATACCAAGGTAATCGTGAGGTCGTTGATACTAAC | 3.1 |

| Sequence | PBM binding z-score |
| --- | --- |
| GCTTACGGGGCAAAGGTTATAGCATGAATAGAAT | 2.08 |
| GATACAGGGTCAGCTAGAGCCCAGAGTATGGAAA | 2.26 |
| TCTATTAGTTGATTAGGGCAACAGAAACAGCGGA | 0.574 |
| TGTATTAGTTGATTAGGGCAACCGAAACAGCGGA | 0.00753 |
| CCTACTGGGCCAAAAAGGTCTTTGATGCCGATAA | -0.154 |
| TAGCCTAGGTCAGATCGGGCCACTATACGCTATA | 1.39 |
| TCATATAGGTAATACAGGTGAAAATCGGCATCTA | 1.32 |
| CGAACTAGGGCAAGGACAGTGAATCTCCGCACGC | -0.473 |
| CCTTACGGGTCACGGACAGGTTATAGCATTTGGA | 4.74 |
| TCTTGTAGAACAAGCAGGTTAAGAAAGCCTGAGT | 0.279 |
| TCGCGTAGGTTAGTCGGGGCATTCAGCCAACATA | 2.54 |
| TCTCGGAGGACACGAAGGTCTGAGCTTTCCAGAG | -0.323 |
| CAAACTAGGTCAGAGAGGTCAAAGTCCGTGCGTA | 7.57 |
| AATACAGGGTCATCGTTGGCCAGAGTACGCACAG | 5.13 |
| TCATATTGGTAAATGCTAGGTGAAAGTCCGATCT | 0.687 |
| CCTACTGGGGCAAGGTCATTGATCAGTCAAAGCA | 3.59 |
| TCTTGTAGATCAAGCAGGTTAAAAAAGCCTGAGT | 1.04 |
| CGTCAAAGTTCAACTATGGTAACGTAAAGCACGC | 4.35 |
| ATCGAAAGGTCGTTAGGTGAGTATACAGAAAGGC | 3.58 |
| ATCTCTAGGTAAACATAGTTCAGTGAATGCAAAT | 1.34 |
